PG9 Ab binder – binders of HIV-1 gp120 antibody PG9, primary screen, biochemical, TR-FRET; TR-FRET gp120-PG9 antibody binding; inhibition, % at 6.7 µM; hit rate 0.43% among 360,000; in the data active means inhibition above about 8.5%
rCAG RNA binder – binders of r(CAG) RNA repeats, primary screen, biochemical, fluorescence; hit rate 1.3% among 370,000; r(CAG) RNA repeat, TO-PRO-1 dye displacement fluorescence; AID 651821, 2012; inhibition, % at 3 µM;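 active means inhibition above the plate cutoff, the mean of all test compounds on that plate plus 3 SD, cut at about 35% in these data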;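 further: higher means more dye released from RNA so lower well fluorescence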
DNMT1 block – human DNMT1 methyltransferase inhibitors, primary screen, biochemical, molecular beacon, fluorescence, HinP1I cleavage, uHTS; DNA (cytosine-5)-methyltransferase 1 (Homo sapiens), P26358; inhibition (reported as % activation of signal), % at 10 µM; hit rate 0.83% among 360,000; in the data active means inhibition above about 50%
UHRF1 MBD2 ctr – UHRF1 methylated DNA binding inhibitors, primary screen, counter-screen for MBD2 inhibitor project, biochemical, TR-FRET, human UHRF1, single concentration | AID 687016, 2013 | UHRF1 binding to methylated oligo | E3 ubiquitin-protein ligase UHRF1 (Homo sapiens), Q96T88 | inhibition, % at 4.4 µM | hit rate 0.75% among 370,000; in the data active means inhibition above about 21%;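 further: UHRF1 SRA domain binding a hemimethylated CpG hairpin DNA probe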
LEDGF integ inh – blockers of LEDGF/p75-dependent integrase strand transfer – biochemical, TR-FRET, high throughput, primary screen; HIV-1 integrase (with human LEDGF/p75); TR-FRET IN-LEDGF/p75 DNA integration, Eu/Cy5; inhibition, % at 3.7 µM; hit rate 0.64% among 370,000; AID 743269, 2014;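 active means inhibition above the screen-wide mean plus 3 SD, cut at about 13% in these data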;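 further: signal is the Cy5 over europium emission ratio at 671 and 618 nm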
MBD2 DNA inh – inhibitors of MBD2 binding to methylated DNA, primary screen, biochemical, TR-FRET, DNA-binding domain, human; Methyl-CpG-binding domain protein 2 (Homo sapiens), Q9UBB5; hit rate 0.31% among 370,000; AID 686964, 2013; MBD2 binding to methylated oligonucleotide; inhibition, % at 4.4 µM; in the data active means inhibition above about 13%
Target sequence (Q9UBB5 whole entry, looked up, the tested form may be a part): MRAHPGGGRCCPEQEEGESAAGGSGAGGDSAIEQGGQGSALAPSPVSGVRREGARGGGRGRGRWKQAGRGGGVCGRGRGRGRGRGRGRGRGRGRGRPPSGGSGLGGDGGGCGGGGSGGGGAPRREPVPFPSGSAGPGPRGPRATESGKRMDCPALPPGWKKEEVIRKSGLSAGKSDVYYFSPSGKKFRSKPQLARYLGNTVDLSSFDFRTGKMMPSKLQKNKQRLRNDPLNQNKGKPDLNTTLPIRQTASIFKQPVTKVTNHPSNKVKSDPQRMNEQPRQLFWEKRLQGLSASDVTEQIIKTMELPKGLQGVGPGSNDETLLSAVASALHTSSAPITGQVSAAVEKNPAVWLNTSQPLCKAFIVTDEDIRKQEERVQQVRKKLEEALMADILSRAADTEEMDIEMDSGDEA
rCAG bind conf – small molecules binding CAG repeat RNA – biochemical, fluorescence, confirmation | shares compounds with rCAG RNA binder | inhibition, % at 3 µM | hit rate 70% among 4,300 | r(CAG) RNA repeat, TO-PRO-1 dye displacement fluorescence | AID 652065, 2013;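 active means inhibition above a per-plate cutoff, the mean inhibition of sample wells plus 3 SD, cut at about 35% in these data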;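 further: loss of TO-PRO-1 fluorescence as compound displaces dye from 1x1 AA loop RNA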
DNA CAG counter – displacement of TO-PRO-1 from CAG DNA duplex, counter-screen for rCAG RNA repeat binder project, biochemical, fluorescence, TO-PRO-1 dye, d(CAG) DNA oligo; shares compounds with rCAG RNA binder; inhibition, % at 3 µM; hit rate 94% among 4,300; d(CAG) DNA oligo TO-PRO-1 dye displacement; AID 652068, 2013;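 active means inhibition above its plate's cutoff, the mean test-well inhibition plus 3 SD, cut at about 4.8% in these data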;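 further: hits displace the dye from DNA and so lower well fluorescence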
Hits are given with their value; i = inactive; nt = no result given. Sampled rows, rich in hits. Any-hit rate of the full collection: about 3.5%.

SMILES	PG9 Ab binder	rCAG RNA binder	DNMT1 block	UHRF1 MBD2 ctr	LEDGF integ inh	MBD2 DNA inh	rCAG bind conf	DNA CAG counter
CC1=NN(c2ccc(C(=O)O)cc2)C(=O)/C1=C/c1ccc(-c2ccccc2F)o1	nt	nt	i	nt	nt	nt	nt	nt
O=S(=O)(c1ccc(Br)s1)N1CCN(CCc2ccccc2)CC1	i	i	i	i	i	i	nt	nt
N#Cc1c(-c2ccncc2)c2c([nH]c1=O)-c1ccccc1OC2	i	i	nt	i	i	i	nt	nt
O=C(O)C1=CCC(c2ccc(Cl)c(Cl)c2)N(S(=O)(=O)c2ccc(F)cc2)C1c1cccc(F)c1 (configuration not stated)	i	72	nt	i	i	i	68	26
CCN(CC)S(=O)(=O)c1ccc(NS(=O)(=O)c2ccc(OC)c([N+](=O)[O-])c2)cc1	i	42.5	i	i	i	i	i	i
CCOc1ccc(-c2cc(NC(=O)c3c(F)cccc3F)c(C(=O)O)s2)cc1	i	83	i	i	i	i	85	44
COc1ccc(-c2c/c(=N\c3nc(-c4ccccc4)c(C)s3)c3ccccc3o2)cc1O	i	38.8	i	i	i	i	i	14.8
Cc1ccc(-c2ccc(/C=C3\SC(N4CCOCC4)=NC3=O)o2)cc1	i	i	i	i	i	i	nt	nt
COc1ccc(-c2nnc(SCC(=O)NC(=O)Cc3ccccc3)n2C)cc1	i	i	i	i	i	i	nt	nt
CC(C)COC(=O)N1CCCC(c2cc(C(=O)Nc3ccccc3Cl)no2)C1 (configuration not stated)	i	i	i	i	i	i	nt	nt
C#CCNC(=O)C[C@@H]1C(=O)N(Cc2ccc(OC)cc2)/C2=C/CCCCC[C@@]21C(=O)OCC	nt	i	nt	i	i	i	nt	nt
COc1ccc(CNC(=O)c2ccccc2NC(=O)C2=CSCCO2)c(OC)c1	i	i	i	i	i	i	nt	nt
Cc1cc(NS(=O)(=O)c2ccc(Nc3nc(-c4ccc(O)cc4)cs3)cc2)no1	i	51.8	i	i	i	i	i	9.7
C=CCN(Cc1ccc2c(c1)OCO2)C(C#CCCCC)C(C)C (configuration not stated)	nt	nt	nt	i	i	i	nt	nt
O=[N+]([O-])c1cc(S(=O)(=O)Nc2ccccc2)ccc1Nc1ccccc1	i	i	i	i	i	i	nt	nt
CCC(NC(=O)CCc1c(C)c2cc3c(-c4ccccc4)coc3cc2oc1=O)C(=O)O (configuration not stated)	i	37	i	i	i	i	42	9.4
Cc1cc(-c2nc3cccnc3s2)ccc1NS(=O)(=O)c1cccs1	i	49.8	i	i	i	i	37.1	11.3
Cc1ccc(C)c(N2C(=N)S/C(=C\c3ccc(-c4ccccc4C(=O)O)o3)C2=O)c1	i	45	i	21	i	i	39	10
COc1ccc([C@H]2CC(=O)C[C@@H](CCn3cc(CCc4ccccc4)nn3)O2)cc1	i	i	nt	i	i	i	nt	nt
O=C(NCc1ccco1)c1ccccc1NS(=O)(=O)c1ccc(Br)s1	i	44	i	i	i	i	48	16
O=C(Nc1ccc(C(=O)O)cc1)/C(=C\C=C\c1ccccc1)NC(=O)c1cccc(Br)c1	i	78	i	i	i	i	80	52
COc1ccc([C@@H]2CC=C(C(=O)O)[C@H](c3ccc(F)cc3)N2S(=O)(=O)c2ccc(Cl)cc2)cc1	i	58.0	i	i	i	i	47.4	15.1

Compound activity deposited in PubChem by several laboratories.
